# Source: PubChem BioAssay AID1159580 (chemical genetic matrix, 2015)
# About 2,000 (36%) of roughly 5,500 compounds were called active. Roughly 18% stayed inconclusive and do not appear here. The list shows a part of the results. Values without a mark were called inactive. Cut-off read from the data, not from the text of the source: active = normalized growth mostly below about 0.91 (no sharp cut-off); inconclusive = no clear call, values can overlap the other calls; inactive = mostly above about 0.92.
# Assay: chemical genetic growth profiling, strain panel (AID 1159580);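 note: tested at 20 µM; growth read once vehicle control cultures reached saturation at 30 °C; 1 = growth at the plate median or of vehicle wells; lower values mean less growth of the strain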
# Conditions: growth OD
# [1] = S. cerevisiae deletion strains, locus YAL013W, strain DEP1, stronger effect = lower value
# [2] = S. cerevisiae deletion strains, locus YBR229C, strain ROT2, stronger effect = lower value
# [3] = S. cerevisiae deletion strains, locus YDL101C, strain DUN1, stronger effect = lower value
# [4] = S. cerevisiae deletion strains, locus YDR150W, strain NUM1, stronger effect = lower value
# [5] = S. cerevisiae deletion strains, locus YEL061C, strain CIN8, stronger effect = lower value
# [6] = S. cerevisiae deletion strains, locus YGR078C, strain PAC10, stronger effect = lower value
# [7] = S. cerevisiae deletion strains, locus YHR030C, strain SLT2, stronger effect = lower value
# [8] = S. cerevisiae deletion strains, locus YHR087W, strain rtc3, stronger effect = lower value
# [9] = S. cerevisiae deletion strains, locus YJR043C, strain POL32, stronger effect = lower value
# [10] = S. cerevisiae deletion strains, locus YJR075W, strain HOC1, stronger effect = lower value
# [11] = S. cerevisiae deletion strains, locus YLR039C, strain RIC1, stronger effect = lower value
# [12] = S. cerevisiae deletion strains, locus YLR058C, strain SHM2 (second series), stronger effect = lower value
# [13] = S. cerevisiae deletion strains, locus YLR085C, strain ARP6, stronger effect = lower value
# [14] = S. cerevisiae deletion strains, locus YLR262C, strain YPT6, stronger effect = lower value
# [15] = S. cerevisiae deletion strains, locus YML094W, strain GIM5, stronger effect = lower value
# [16] = S. cerevisiae deletion strains, locus YMR219W, strain ESC1, stronger effect = lower value
# [17] = S. cerevisiae deletion strains, locus YMR263W, strain SAP30, stronger effect = lower value
# [18] = S. cerevisiae deletion strains, locus YNL153C, strain GIM3, stronger effect = lower value
# [19] = S. cerevisiae deletion strains, locus YNL298W, strain CLA4 (second series), stronger effect = lower value
# [20] = S. cerevisiae deletion strains, locus YNL322C, strain KRE1, stronger effect = lower value
# [21] = S. cerevisiae deletion strains, locus YNR030W, strain Alg12, stronger effect = lower value
# [22] = S. cerevisiae deletion strains, locus YPL055C, strain LGE1, stronger effect = lower value
# [23] = S. cerevisiae deletion strains, locus YPL241C, strain CIN2, stronger effect = lower value
# [24] = S. cerevisiae deletion strains, locus YPR135W, strain CTF4, stronger effect = lower value
smiles,measurement,setting,value
Cc1cc(C)c(NC(=S)NCCCN2CCOCC2)c(C)c1,normalized growth,[1],1
same,normalized growth,[2],1.01
same,normalized growth,[3],0.992
same,normalized growth,[4],0.901
same,normalized growth,[5],1.01
same,normalized growth,[6],1.02
same,normalized growth,[7],1.07
same,normalized growth,[8],1.01
same,normalized growth,"S. cerevisiae deletion strains, locus YJL187C, strain SWE1, stronger effect = lower value",1.01
same,normalized growth,[9],0.986
same,normalized growth,[10],0.999
same,normalized growth,[11],1.03
same,normalized growth,[12],1.01
same,normalized growth,[13],1.05
same,normalized growth,[14],1.02
same,normalized growth,[15],1
same,normalized growth,[16],1
same,normalized growth,[17],1.03
same,normalized growth,[18],0.992
same,normalized growth,[19],1.04
same,normalized growth,[20],1.01
same,normalized growth,[21],1.02
same,normalized growth,[22],0.912
same,normalized growth,[23],0.995
same,normalized growth,[24],1.01
O=C(CCN1CCCCC1)c1ccc(-c2ccccc2)cc1,normalized growth,"S. cerevisiae deletion strains, locus YAR019C, strain CDC15, stronger effect = lower value",0.97
same,normalized growth,"S. cerevisiae deletion strains, locus YBL105C, strain PKC1, stronger effect = lower value",0.975
same,normalized growth,"S. cerevisiae deletion strains, locus YBR135W, strain CKS1, stronger effect = lower value",0.984
same,normalized growth,"S. cerevisiae deletion strains, locus YBR136W, strain MEC1, stronger effect = lower value",0.981
same,normalized growth,"S. cerevisiae deletion strains, locus YBR160W, strain CDC28, stronger effect = lower value",0.987
same,normalized growth,"S. cerevisiae deletion strains, locus YDL017W, strain CDC7, stronger effect = lower value",0.982
same,normalized growth,"S. cerevisiae deletion strains, locus YDL028C, strain MPS1, stronger effect = lower value",0.984
same,normalized growth,"S. cerevisiae deletion strains, locus YDL108W, strain KIN28, stronger effect = lower value",0.979
same,normalized growth,"S. cerevisiae deletion strains, locus YDL132W, strain cdc53, stronger effect = lower value",0.977
same,normalized growth,"S. cerevisiae deletion strains, locus YDL214C, strain PRR2, stronger effect = lower value",0.909
same,normalized growth,"S. cerevisiae deletion strains, locus YDR052C, strain DBF4, stronger effect = lower value",0.977
same,normalized growth,"S. cerevisiae deletion strains, locus YDR054C, strain cdc34, stronger effect = lower value",0.966
same,normalized growth,"S. cerevisiae deletion strains, locus YDR226W, strain ADK1, stronger effect = lower value",0.983
same,normalized growth,"S. cerevisiae deletion strains, locus YDR477W, strain SNF1, stronger effect = lower value",0.785
same,normalized growth,"S. cerevisiae deletion strains, locus YER123W, strain YCK3, stronger effect = lower value",0.892
same,normalized growth,"S. cerevisiae deletion strains, locus YER133W, strain GLC7, stronger effect = lower value",0.961
same,normalized growth,"S. cerevisiae deletion strains, locus YFL009W, strain cdc4, stronger effect = lower value",0.98
same,normalized growth,"S. cerevisiae deletion strains, locus YFL029C, strain CAK1, stronger effect = lower value",0.978
same,normalized growth,"S. cerevisiae deletion strains, locus YFR003C, strain YPI1, stronger effect = lower value",0.979
same,normalized growth,"S. cerevisiae deletion strains, locus YFR019W, strain FAB1, stronger effect = lower value",0.961
same,normalized growth,"S. cerevisiae deletion strains, locus YFR028C, strain CDC14, stronger effect = lower value",0.976
same,normalized growth,"S. cerevisiae deletion strains, locus YGR040W, strain KSS1, stronger effect = lower value",0.839
same,normalized growth,"S. cerevisiae deletion strains, locus YGR052W, strain FMP48, stronger effect = lower value",0.625
same,normalized growth,"S. cerevisiae deletion strains, locus YGR092W, strain DBF2, stronger effect = lower value",0.193 (active)
same,normalized growth,[7],0.567 (active)
same,normalized growth,"S. cerevisiae deletion strains, locus YHR079C, strain IRE1, stronger effect = lower value",0.691
same,normalized growth,"S. cerevisiae deletion strains, locus YHR082C, strain KSP1, stronger effect = lower value",0.811
same,normalized growth,"S. cerevisiae deletion strains, locus YHR205W, strain SCH9, stronger effect = lower value",0.471 (active)
same,normalized growth,"S. cerevisiae deletion strains, locus YIL147C, strain SLN1, stronger effect = lower value",0.977
same,normalized growth,"S. cerevisiae deletion strains, locus YJL095W, strain BCK1, stronger effect = lower value",0.689
same,normalized growth,"S. cerevisiae deletion strains, locus YJL128C, strain PBS2, stronger effect = lower value",0.866
same,normalized growth,"S. cerevisiae deletion strains, locus YJL157C, strain FAR1, stronger effect = lower value",0.925
same,normalized growth,"S. cerevisiae deletion strains, locus YJR016C, strain ILV3, stronger effect = lower value",0.98
same,normalized growth,"S. cerevisiae deletion strains, locus YJR066W, strain TOR1 (second series), stronger effect = lower value",0.898
same,normalized growth,"S. cerevisiae deletion strains, locus YJR066W, strain TOR1, stronger effect = lower value",0.733
same,normalized growth,"S. cerevisiae deletion strains, locus YKL048C, strain ELM1, stronger effect = lower value",0.699 (active)
same,normalized growth,"S. cerevisiae deletion strains, locus YKL067W, strain YNK1, stronger effect = lower value",0.93
same,normalized growth,"S. cerevisiae deletion strains, locus YKL101W, strain HSL1, stronger effect = lower value",0.454 (active)
same,normalized growth,"S. cerevisiae deletion strains, locus YKL193C, strain SDS22, stronger effect = lower value",0.976
same,normalized growth,"S. cerevisiae deletion strains, locus YLR113W, strain HOG1, stronger effect = lower value",0.642 (active)
same,normalized growth,"S. cerevisiae deletion strains, locus YLR133W, strain CKI1, stronger effect = lower value",0.908
same,normalized growth,"S. cerevisiae deletion strains, locus YLR403W, strain SFP1, stronger effect = lower value",0.755
same,normalized growth,"S. cerevisiae deletion strains, locus YML070W, strain DAK1, stronger effect = lower value",0.909
same,normalized growth,"S. cerevisiae deletion strains, locus YMR001C, strain CDC5, stronger effect = lower value",0.972
same,normalized growth,"S. cerevisiae deletion strains, locus YMR205C, strain PFK2 (second series), stronger effect = lower value",0.941
same,normalized growth,"S. cerevisiae deletion strains, locus YMR277W, strain FCP1, stronger effect = lower value",0.974
same,normalized growth,"S. cerevisiae deletion strains, locus YNL006W, strain LST8, stronger effect = lower value",0.983
same,normalized growth,"S. cerevisiae deletion strains, locus YNL020C, strain ARK1, stronger effect = lower value",0.822
same,normalized growth,"S. cerevisiae deletion strains, locus YNL161W, strain CBK1, stronger effect = lower value",0.991
same,normalized growth,"S. cerevisiae deletion strains, locus YNL207W, strain RIO2, stronger effect = lower value",0.971
same,normalized growth,"S. cerevisiae deletion strains, locus YNL222W, strain SSU72, stronger effect = lower value",0.977
same,normalized growth,"S. cerevisiae deletion strains, locus YNL307C, strain MCK1 (second series), stronger effect = lower value",0.246 (active)
same,normalized growth,"S. cerevisiae deletion strains, locus YOL078W, strain AVO1, stronger effect = lower value",0.98
same,normalized growth,"S. cerevisiae deletion strains, locus YOL136C, strain PFK27, stronger effect = lower value",0.896
same,normalized growth,"S. cerevisiae deletion strains, locus YOR061W, strain CKA2, stronger effect = lower value",0.805
same,normalized growth,"S. cerevisiae deletion strains, locus YOR119C, strain RIO1, stronger effect = lower value",0.757
same,normalized growth,"S. cerevisiae deletion strains, locus YOR231W, strain MKK1, stronger effect = lower value",0.782
same,normalized growth,"S. cerevisiae deletion strains, locus YOR329C, strain SCD5, stronger effect = lower value",0.976
same,normalized growth,"S. cerevisiae deletion strains, locus YPL031C, strain PHO85, stronger effect = lower value",0.79
same,normalized growth,"S. cerevisiae deletion strains, locus YPL153C, strain RAD53, stronger effect = lower value",0.872
same,normalized growth,"S. cerevisiae deletion strains, locus YPL204W, strain HRR25, stronger effect = lower value",0.889
same,normalized growth,"S. cerevisiae deletion strains, locus YPL209C, strain IPL1, stronger effect = lower value",0.981
same,normalized growth,"S. cerevisiae deletion strains, locus YPL256C, strain CLN2, stronger effect = lower value",0.684 (active)
same,normalized growth,"S. cerevisiae deletion strains, locus YPR025C, strain CCL1, stronger effect = lower value",0.982
same,normalized growth,"S. cerevisiae deletion strains, locus YPR106W, strain ISR1, stronger effect = lower value",0.989
same,normalized growth,"S. cerevisiae deletion strains, locus YPR111W, strain DBF20, stronger effect = lower value",0.97
same,normalized growth,"S. cerevisiae deletion strains, strain NNK1, stronger effect = lower value",0.966
same,normalized growth,"S. cerevisiae deletion strains, strain TSCII, stronger effect = lower value",0.97
CCCCOc1ccc(C(=O)CCC(=O)O)cc1,normalized growth,[1],0.977
same,normalized growth,[2],0.915 (active)
same,normalized growth,"S. cerevisiae deletion strains, locus YCL061C, strain MRC1, stronger effect = lower value",0.936
same,normalized growth,[3],0.886 (active)
same,normalized growth,"S. cerevisiae deletion strains, locus YDL134C, strain PPH21, stronger effect = lower value",1.04
same,normalized growth,[4],0.934
same,normalized growth,[5],1
same,normalized growth,[6],0.939
same,normalized growth,[7],0.997
same,normalized growth,[8],0.982
same,normalized growth,[9],0.879 (active)
same,normalized growth,[10],0.931
same,normalized growth,"S. cerevisiae deletion strains, locus YKL190W, strain CNB1, stronger effect = lower value",1.02
same,normalized growth,[11],0.945
same,normalized growth,[12],1.01
same,normalized growth,[13],0.985
same,normalized growth,[14],0.946
same,normalized growth,[15],1.01
same,normalized growth,[16],0.983
same,normalized growth,[17],0.969
same,normalized growth,[18],0.904 (active)
same,normalized growth,[19],1.01
same,normalized growth,[20],1.01
same,normalized growth,[21],0.982
same,normalized growth,"S. cerevisiae deletion strains, locus YOL006C, strain TOP1, stronger effect = lower value",1.05
same,normalized growth,[22],0.909
same,normalized growth,[23],1.01
same,normalized growth,[24],1.03
same,normalized growth,"S. cerevisiae strains, strain wild type, stronger effect = lower value",1.03
